Inconclusive results are not listed. The source made the active and inactive calls. The calls were made as follows, unless noted: active = hit-call score of the fitted dose curve at least 0.9, where 1 is the maximum; inconclusive = response in the unintended direction; inactive = score below 0.9.
Assay: CEETOX_H295R_MTT_cell_viability: Viability Assessment in the CeeTox HT-H295R MTT Assay (AID 2283718; active = hit-call score of the fitted dose curve at least 0.9, where 1 is the maximum; inactive = score below 0.9;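 as to AC50: curve fitted both ways so AC50 may mark viability loss or gain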)
Procedure, shortened: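 H295R cells prestimulated 48 h with 10 uM forskolin, then exposed 48 h to test chemical (0.1% DMSO final). Viability by MTT (0.5 mg/ml, 4 h, 37 C), absorbance 570/650 nm; percent change versus DMSO, bidirectional fit.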

Structure (SMILES) | AC50 | outcome
CC(Cc1ccc(C(C)(C)C)cc1)CN1C[C@@H](C)O[C@@H](C)C1 (stereo not given in full) | 65.8 µM (active) | 
O=CNC(N1CCN(C(NC=O)C(Cl)(Cl)Cl)CC1)C(Cl)(Cl)Cl (stereo not given) |  | inactive
Oc1cc(Cl)ccc1Cl |  | inactive

Assay: ACEA_AR_agonist_AUC_viability: ACEA Biosciences xCELLigence Real-Time Cell Analysis on Androgen Receptor Agonism for Viability (AID 2283775)
Procedure, shortened: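 Real-time impedance tracking of 22Rv1 growth, readings every 5 min for 5 h then hourly; area-under-curve viability endpoint at 80 hours, relative to DMSO. Compounds at eight concentrations, 1:4 steps, top 100 uM, n = 2.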

Structure (SMILES) | outcome
CCOP(O)OCC | inactive
Nc1cc(Cl)cc(Cl)c1 | inactive
[CH3][Sn]([CH3])([Cl])[Cl] | inactive
CCc1cccc(C)c1N(C(=O)CCl)[C@@H](C)COC | inactive
CC(Cc1ccc(C(C)(C)C)cc1)CN1C[C@@H](C)O[C@@H](C)C1 (stereo not given in full) | inactive
CN(C)C(=O)C(c1ccccc1)c1ccccc1 | inactive
CC1CCCC1.[C-]#[O+].[C-]#[O+].[C-]#[O+].[Mn] | inactive
CCC(=O)c1ccc(Cl)cc1 | inactive
O=CNC(N1CCN(C(NC=O)C(Cl)(Cl)Cl)CC1)C(Cl)(Cl)Cl (stereo not given) | inactive

Assay: ACEA_AR_antagonist_AUC_viability: ACEA Biosciences xCELLigence Real-Time Cell Analysis on Androgen Receptor Antagonism for Viability (AID 2283776);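 also: hits lower the growth signal relative to DMSO meaning cytotoxicity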
Procedure, shortened: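 22Rv1 human prostate cancer cells were seeded on electrode plates, monitored overnight, then exposed to eight 1:4 dilutions from 100 uM final. Impedance-based growth kinetics at 80 h gave an AUC viability endpoint normalized to DMSO.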

Structure (SMILES) | outcome
[CH3][Sn]([CH3])([Cl])[Cl] | inactive
CCc1cccc(C)c1N(C(=O)CCl)[C@@H](C)COC | inactive
CC(Cc1ccc(C(C)(C)C)cc1)CN1C[C@@H](C)O[C@@H](C)C1 (stereo not given in full) | inactive
CN(C)C(=O)C(c1ccccc1)c1ccccc1 | inactive
O=CNC(N1CCN(C(NC=O)C(Cl)(Cl)Cl)CC1)C(Cl)(Cl)Cl (stereo not given) | inactive
Oc1cc(Cl)ccc1Cl | inactive

Assay: ACEA_ER_AUC_viability: ACEA Biosciences xCELLigence Real-Time Cell Analysis on Estrogen Receptor Agonism for Viability (AID 2283782);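 also: continuous compound exposure with impedance area under curve over 80 h; hit means loss of impedance signal meaning reduced cell growth or viability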
Procedure, shortened: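 T-47D human breast cells in phenol red-free RPMI1640 with 10% charcoal-stripped FBS were dosed with an 8-point 1:4 dilution series from 100 uM top final concentration, in duplicate. Impedance-based growth was followed for 80 h; AUC analysed versus DMSO.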

Structure (SMILES) | outcome | AC50
Nc1ccc(-c2ccc(N)c(N)c2)cc1N | inactive | 
C#CC1(O)CCCCC1 |  | 61.7 µM (active)
Nc1c(Cl)c(Cl)c(Cl)c(Cl)c1Cl | inactive | 
COC(=O)c1ccccc1S(=O)(=O)NC(=O)Nc1nc(C)cc(C)n1 | inactive | 
N#Cc1cccc(C#N)c1 | inactive | 
O=C(O)CCCc1ccc(N(CCCl)CCCl)cc1 |  | 27.3 µM (active)
Nc1cc(Cl)cc(Cl)c1 | inactive | 
COC(C)(C)CCC[C@H](C)C/C=C/C(C)=C/C(=O)OC(C)C |  | 79.3 µM (active)
[CH3][Sn]([CH3])([Cl])[Cl] |  | 21.3 µM (active)
O=P1(NCCCl)OCCCN1CCCl (stereo not given) |  | 37.7 µM (active)
CC(Cc1ccc(C(C)(C)C)cc1)CN1C[C@@H](C)O[C@@H](C)C1 (stereo not given in full) |  | 89.5 µM (active)
C[N+](C)(C)CC(=O)O |  | 25.6 µM (active)
O=S(=O)(c1ccccc1)c1ccccc1 | inactive | 
Clc1ccc(-c2ccccc2)cc1 | inactive | 
C=CCc1ccc(OC(=O)Cc2ccccc2)c(OC)c1 | inactive | 
O=P(O)(Oc1ccccc1)Oc1ccccc1 | inactive | 
O=C(O)COc1ccccc1 | inactive | 
[Cl][Sb]([Cl])[Cl] |  | 87.8 µM (active)
CCC(=O)c1ccc(Cl)cc1 | inactive | 
CC1(C)CC(=O)CC(C)(C)N1[O] | inactive | 
SCc1ccco1 | inactive | 
O=CNC(N1CCN(C(NC=O)C(Cl)(Cl)Cl)CC1)C(Cl)(Cl)Cl (stereo not given) | inactive | 
